PubChem BioAssay (Tox21)
Results filed as inconclusive are left out. Values without a mark were called inactive. The source made the active and inactive calls. Calls follow the shape of the dose curve; as a rule, active = well fitted activation curve with a large enough effect in the repeat runs; inconclusive = weak or mixed curves; inactive = no such curve, though single readings can be large or run the other way.

Assay: qHTS assay to identify small molecule agonists of the estrogen related receptor signaling pathway with the pleiotropic PPARgamma coactivator (PGC) (AID 1224823)
Details: ERR/PGC reporter cell line, luciferase agonist mode; series mostly up to 46.1 µM; activation: at the top concentration
Description: National Center for Advancing Translational Sciences [NCATS]
NIH Chemical Genomics Center [NCGC]
U.S. Environmental Protection Agency [EPA]
National Institutes of Environmental Health Sciences [NIEHS]
National Toxicology Program [NTP]
Estrogen related receptors (ERRs), the first orphan nuclear receptors discovered, play an important role in the control of cellular energy metabolism. ERRs are required for high-energy production in response to the environmental challenges. The pleiotropic PPARgamma coactivator (PGC) is a major partner of ERR and a key regulator in energy homeostasis. Together they have been implicated in the etiology of metabolic disorders such as Type 2 diabetes and metabolic syndrome. ERR-alpha was also identified as an adverse marker for breast cancer progression; ERR-alpha-positive tumors have a poor prognosis. To screen and to identify environmental compounds that perturb the PGC/ERR signaling pathways could provide valuable information for potential therapeutic or preventive measures in the treatment of metabolic disease. For identifying PGC/ERR agonists, PGC/ERR cell line (provided by NTP) has been used to screen LOPAC library.
The PGC/ERR cells were dispensed at 2,000 cells/5 ul/well in 1536-well white plates using a Multidrop dispenser. After the assay plates were incubated at a 37 C/5% CO2 incubator for 6 hours, 23 nL of compounds dissolved in DMSO, positive and negative controls or DMSO only was transferred to the assay plate by a pin tool. The plates were incubated at 37 C for 18 hours. 4 ul/well of One-Glo reagent was added into the assay plates using a Flying Reagent Dispenser. After 30 min incubation at room temperature, the luminescence intensity in the plates was measured using a ViewLux plate reader.
% is scaled to controls: 0 for no effect and ±100 for the full control effect; potency is read from the fitted curve at half-maximal effect.

Structure (SMILES) | activation | Potency
Fc1ccc2[nH]c(CN3CCN(c4ccccn4)CC3)cc2c1 | 7.81% | 
O=C(O)CNC(=O)C(CS)Cc1ccccc1 (stereo not given) | 3.87% | 
O=C(CCCCCN1CCN(c2ccccc2-c2ccccc2)CC1)NC1CCCc2ccccc21 (stereo not given) | -15% | 
N=c1ccn2c(n1)O[C@H]1C(O)[C@@H](CO)O[C@H]12 (stereo not given in full) | 6.55% | 
C[C@@H](N)C1CCC(C(=O)Nc2ccncc2)CC1 (stereo not given in full) | -16.4% | 
O=C1c2ccccc2C(=O)c2c(NCCc3ccc(O)cc3)ccc(NCCc3ccc(O)cc3)c21 | -8.43% | 
C=C1C[C@@]23CC[C@H]4[C@@](C)(CCC[C@@]4(C)C(=O)O)[C@@H]2CC[C@]1(O)C3 | 1.57% | 
CCCCCCCCCCC(C)(C)C(=O)Nc1c(OC)cc(OC)cc1OC | -6.83% | 
CC1=C(C(=O)O)N2C(=O)[C@@H](NC(=O)C(N)c3ccccc3)[C@H]2SC1 (stereo not given in full) | -3.28% | 
OCC1O[C@H](O)C(Cl)C(O)C1O (stereo not given in full) | -4.29% | 
CC[C@H]1OC(=O)[C@H](C)[C@@H](O[C@H]2C[C@@](C)(OC)[C@@H](O)[C@H](C)O2)[C@H](C)[C@@H](O[C@@H]2O[C@H](C)C[C@H](NC)[C@H]2O)[C@](C)(O)C[C@@H](C)CN(C)[C@H](C)[C@@H](O)[C@]1(C)O | 3.4% | 
Nc1nc(Nc2ccccc2)nc2c1ncn2[C@@H]1O[C@H](CO)C(O)[C@H]1O (stereo not given in full) |  | 1.44 µM (active)
NC(=S)c1ccc[n+]([C@@H]2O[C@@H](COP(=O)([O-])OP(=O)(O)OC[C@H]3O[C@@H](n4cnc5c(N)ncnc54)[C@H](OP(=O)(O)O)C3O)C(O)C2O)c1 (stereo not given in full) |  | 18.8 µM (active)
Nc1ncnc2c1ncn2[C@@H]1O[C@H](COP(=O)(O)OP(=O)(O)OP(=O)(O)OP(=O)(O)OC[C@@H]2O[C@H](n3cnc4c(N)ncnc43)[C@@H](O)C2O)C(O)[C@H]1O (stereo not given in full) |  | 15 µM (active)
CC(C)C[C@H](NC(=O)[C@@H](O)[C@H](N)Cc1ccccc1)C(=O)O | -15.4% | 
CCC(=O)N1CCN(C(=O)c2ccccc2)CC1 | -7.21% | 
CCCN(CCc1ccccc1)C1CCc2c(O)cccc2C1 (stereo not given) | -4.26% | 
O=C(O)c1ccccc1Nc1ccccc1 | -2.93% | 
O=C(Nc1ccncc1)c1cc([N+](=O)[O-])ccc1Cl | -3.35% | 
C[C@@H](NCCc1ccc(O)cc1)[C@@H](O)c1ccc(O)cc1 | 6.38% | 

Structure (SMILES) | activation | Potency
O=c1[nH]c(=S)[nH]c(-c2ccccc2)c1Cc1c(O)ccc2ccccc12 | -8.5% | 
CC(=O)/C=C1\C(=O)N(C)c2ccccc21 | -37.1% | 
CCCC(=O)NCCc1c2n(c3ccc(OC)cc13)CCCc1ccccc1-2 | -18.9% | 
CCCC(=O)c1cc(O)c(O)cc1O | -9.99% [at 92.2 µM] | 
NCCCS(=O)(=O)O | -5.37% | 
CC(=O)NC[C@H]1CN(c2ccc(N3CCOCC3)c(F)c2)C(=O)O1 | -4.14% | 
NCCCCC(=O)O | 2.03% | 
C[N+](C)(C)CCOP(=O)(O)OP(=O)([O-])OC[C@H]1O[C@@H](n2ccc(N)nc2=O)[C@H](O)C1O (stereo not given in full) | 1.95% | 
Nc1ncnc2c1ncn2C1CCCO1 (stereo not given) | -1.28% | 
O=c1oc(Cl)c(Cl)c2ccccc12 | -21.9% | 
Cn1cc(C(F)(F)F)nc1-c1ccc(OCC(O)CNCCOc2ccc(O)c(C(N)=O)c2)cc1 (stereo not given) | -7.88% | 
NC(=O)c1cc[n+](CC2=C(C(=O)O)N3C(=O)[C@@H](NC(=O)[C@@H](c4ccccc4)S(=O)(=O)[O-])[C@H]3SC2)cc1 | 2.08% | 
COc1cc(N)c(Cl)cc1C(=O)OCCN1CCCCC1 | 2.97% | 
CCCCOC(=O)NS(=O)(=O)c1sc(CC(C)C)cc1-c1ccc(Cn2c(CC)nc3c(C)cc(C)nc32)cc1 | -14.6% | 
Cc1nc2n(c(=O)c1CCN1CCC(c3noc4cc(F)ccc34)CC1)CCCC2O (stereo not given) | -6.53% | 
NCCCCN | -2.29% | 
COc1ccc(-c2cc(=O)c3c(O)c(OC)c(OC)cc3o2)cc1O | 7.23% | 
CC(=O)O[C@H]1Cc2ccccc2N(C(N)=O)c2ccccc21 | 6.12% | 
CC(C)(C)[C@]1(O)CCN2C[C@H]3c4ccccc4CCc4cccc(c43)[C@@H]2C1 |  | inactive
CN1CC(O)C(O)C(O)C1CO (stereo not given) | 0.78% | 
